The OligoGym collection

Target: STAP2
Test: pooled miR-30 sensor sort-seq; sequence = guide strand
Details: shRNA
Also: reference of the scale not given here.

Row | Sequence | sensor-assay potency score (higher = more potent)
1 | TAGAAAGCTCTCATAGTAGTGT | 0.706
2 | TTGAGCTTCTCCACGTGCTGGA | 0.441
3 | TAGTTCTCTTCCTGGTTCGGTA | -0.765
4 | TCTCATAGTAGTGTGAAGGCAG | 0.0304
5 | TTCCACATCGATCACGTACTTG | -0.479
6 | TTCTTCTGTAGCTCTGCCGTCA | -0.496
7 | TTCTTCTCTAGAAAGCTCTCAT | -0.00657
8 | TTCTCATAGTCAACAGCTGGGC | -0.883

Target: STARD13
Test: as above
Details: shRNA

Row | Sequence | sensor-assay potency score (higher = more potent)
9 | TTGTCATAGATACTGACTCGGC | -0.87
10 | TTGTAGTCTGATCAAATCGCAA | -1.15
11 | TTAGTCGTCTGCAAAGAGGTTC | -0.341
12 | TTTGTAGTCGGGAACTTTCATC | -0.697
13 | TATAACTGAGCGTATTGCGGGA | -0.462
14 | TGACCTTTCAGGTCTATCCTGC | 0.102
15 | ATGAACTTTGGAACTGACCATG | -1.26
16 | TTGTTCAACGTATTTAGTCGTC | -0.155
17 | TAGTCGGGAACTTTCATCCTCT | 0.0488
18 | TTGCTGAATACTTTGAGGCAGG | -0.948
19 | TTGAATTTTAGTCACTAGCTGA | -0.1
20 | TATTTCTTCTGTATGACTCGTG | 0.941
